VHR inh abs: VHR1 phosphatase inhibitors, primary screen, biochemical, absorbance, uHTS | recombinant VHR phosphatase, pNPP absorbance | inhibition, % at 13.3 µM | AID 1654, 2009 | Dual specificity protein phosphatase 3 (Homo sapiens), P51452 | 290,000 tested, 0.52% active; in the data active = inhibition above about 50%
Target sequence (P51452 whole entry, looked up): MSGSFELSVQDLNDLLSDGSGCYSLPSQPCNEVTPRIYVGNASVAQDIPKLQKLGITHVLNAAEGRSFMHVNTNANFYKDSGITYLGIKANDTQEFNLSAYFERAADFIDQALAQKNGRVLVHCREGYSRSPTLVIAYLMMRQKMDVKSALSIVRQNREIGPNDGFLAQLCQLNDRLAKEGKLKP
CCHFV vOTU inh: CCHFV vOTU protease inhibitors, primary screen, biochemical, Pep-AMC substrate, fluorescence; 370,000 tested, 0.55% active; AID 651958, 2012; Crimean-Congo hemorrhagic fever virus L polyprotein viral ovarian tumor (vOTU) protease …; inhibition, % at 11.5 µM; in the data active = inhibition above about 30%; note: 0% = vehicle wells with enzyme and 100% = no enzyme wells
BH1578 lux ind: inducers of Vibrio cholerae quorum light production without autoinducers, primary screen, BH1578 luxS cqsA deficient, single point | activation, % at 18.7 µM | V. cholerae BH1578 lux reporter, luminescence, 6 h | 350,000 tested, 0.16% active; in the data active = activation mostly above about 9.7%, no sharp cut-off
TcdB GH inh: TcdB glycohydrolase inhibitors, primary screen, biochemical, single point, plate reader | Toxin B (Clostridioides difficile), P18177 | TcdB glycohydrolase enzymatic assay | inhibition, % at 9.99 µM | 350,000 tested, 0.24% active | AID 652162, 2013; in the data active = inhibition above about 10%
SARS 3CLpro inh: SARS-CoV 3CLpro protease inhibitors, primary screen, biochemical, quenched FRET; Replicase polyprotein 1ab (Severe acute respiratory syndrome coronavirus), P0C6X7; recombinant SARS-CoV 3CLpro, quenched FRET peptide cleavage; inhibition, % at 6 µM; 290,000 tested, 0.14% active; in the data active = inhibition above about 12%
PriA SSB inh: inhibitors of Klebsiella pneumoniae PriA binding to SSB C-terminal tail, primary screen, biochemical, AlphaScreen | PriA–SSB C-terminal tail interaction (Klebsiella pneumoniae) | AlphaScreen SSBct-PriA binding, biotinylated peptide | inhibition, % at 33 µM | 430,000 tested, 0.6% active | AID 1272365, 2023; in the data active = inhibition mostly above about 37%, no sharp cut-off; inactive = mostly below about 20%;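 note: plate controls were negative control peptide for no effect and reference peptide for full effect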
* = called active by the depositor; i = inactive; . = no result shown. Only some compounds are listed: those with a hit (about 1.3% of all), similar ones and a draw of the others.

SMILES	VHR inh abs	CCHFV vOTU inh	BH1578 lux ind	TcdB GH inh	SARS 3CLpro inh	PriA SSB inh
O=C(Nc1cc(F)ccc1F)c1n[nH]nc1Nc1ccccc1	.	.	.	.	.	-16
O=C(CSc1nnc(-c2ccc(O)cc2)n1Cc1ccco1)c1ccccc1	0	-3	i	.	-1	-3
COc1ccc(-c2cc(C(F)(F)F)c3c(N)c(C(=O)NCCSC)sc3n2)cc1	54*	14	i	1	1	-13
CCOC(=O)c1nnn(-c2nonc2N)c1-c1ccc(Cl)cc1	9	-12	-1	9	-5	-19
COc1ccc(C(CCN2CCCC(C)C2)c2c(OC)cc(OC)c3c(-c4ccccc4)cc(=O)oc23)cc1 (stereo unspecified)	10	-8	0	-1	.	19
CC(=O)Nc1ccc(NS(=O)(=O)c2cccc3nonc23)cc1	58*	-6	0	1	-5	0
O=C(Nc1cccc2ccccc12)C1CCCCN1S(=O)(=O)c1cccs1 (stereo unspecified)	.	.	.	.	.	12
CC(=O)Nc1ccc(C2=NNC(=Nc3cccc(S(=O)(=O)N(C)C)c3)SC2)cc1	15	.	-1	.	9	53*
OC(COc1ccc(Br)cc1Br)CN1CCN(c2ccccc2F)CC1 (stereo unspecified)	.	.	.	.	.	-10
CC(=O)c1cccc(Oc2cc(NN3CCCCC3)c([N+](=O)[O-])cc2[N+](=O)[O-])c1	24	5	0	1	-2	45*
[O-][n+]1cccc2c(Br)cc(Br)c(O)c21	28	-2	0	0	0	69*
C[C@@H]1CN([C@@H](C)CO)S(=O)(=O)c2ccc(-c3ccncc3)cc2O[C@@H]1CN(C)Cc1ccc(Oc2ccccc2)cc1	.	.	.	14*	.	.
Cc1oc(-c2ccc(Cl)cc2)nc1CN1CCCC(C(=O)N2CCOCC2)C1 (stereo unspecified)	-16	1	-1	0	3	-8
O=C(Cn1cnc(-c2ccc(F)cc2)cc1=O)Nc1ccccc1-c1cn2ccccc2n1	.	.	.	.	.	-25
Cc1ncc(CO)c(C=NNc2cccc(Cl)n2)c1O	.	.	.	.	.	-2
Oc1ccccc1-c1nc(NC2CCCC2)c2ccccc2n1	.	-3	2	1	3	2
CC(=O)N(Cc1ccccc1)c1ncc2c(n1)c(=O)c(C#N)c1ccccn12	30	-15	-5	.	3	48*
CC(=O)OCC(=O)[C@@]12OC(C)(C)O[C@@H]1C[C@H]1[C@@H]3C[C@H](F)C4=CC(=O)C=C[C@]4(C)[C@@]3(F)[C@@H](O)C[C@@]12C	5	.	21*	.	-4	-8
CCN1CCCc2cc(CCNC(=O)C(=O)Nc3cccc(NC(C)=O)c3)ccc21	.	.	.	.	.	54*
O=C(N/N=C/c1cccc2nccnc12)c1ccccc1O	17	0	i	1	-4	i
O=C1Nc2ccccc2C1=Nc1ccccc1-c1ccccc1	.	9	i	10*	.	7
COC(=O)c1cc(CNC(=O)c2ccc(S(=O)(=O)N(C)c3ccccc3)cc2)ccc1OC	.	-1	i	1	.	-5
O=C(NN=Cc1ccco1)c1ccccn1	.	.	.	.	.	60*
CCCC(=O)Nc1cc(C)nn1-c1nc(CC)cc(=O)[nH]1	.	.	.	.	.	33
O=C(c1ccccc1)[C@@H]1[C@@H](C(=O)c2ccc(F)cc2)[C@@]2(C(=O)Nc3ccccc32)[C@H]2c3ccccc3C=CN12	5	84*	0	-1	-7	10
SMILES	VHR inh abs	CCHFV vOTU inh	BH1578 lux ind	TcdB GH inh	SARS 3CLpro inh	PriA SSB inh
O=c1cc(O)c2ccc(O)cc2o1	16	-3	0	1	12	-10
Cc1csc(NN=Cc2ccccn2)n1	.	.	.	.	.	58*
CCOc1ccc(CCNC(=O)COC(=O)Cc2c[nH]c3ccccc23)cc1OCC	.	-3	-1	-4	.	12
CC(=O)C(=Nc1ccccc1Cl)NNc1ccc(Cl)cc1	4	4	i	.	1	50*
O=C(COc1ccccc1)Nc1ccc(S(=O)(=O)Nc2ncccn2)cc1	-6	0	0	17*	1	-15
CCCCCc1cc(=O)oc2c(C(CCN3CCCCC3)c3ccc4c(c3)OCO4)c(OC)cc(OC)c12 (stereo unspecified)	22	7	-9	3	.	42*
COc1ccc(C(=O)OCc2cc(-c3ccc(F)cc3)on2)c(OC)c1	.	.	.	.	.	-15
COc1ccc(NC(=O)CN(C)C(=O)c2cccc(S(=O)(=O)N3CCN(Cc4ccccc4)CC3)c2)cc1	-7	.	i	.	0	-4

Compound activity (PubChem)
